In PubChem BioAssay (NCATS):
Records with an inconclusive call do not appear. Entries that show only a call come without a potency. Values without a mark were called inactive. Active and inactive are the calls of the source. The call rests on the fitted dose curve; in most records, active means well fitted curve in the direction sought with a large enough effect; inconclusive means small, poorly fitted or top-dose-only effect, or another doubt; inactive means no such curve, though single readings can be large; an effect the other way counts as inactive or inconclusive.

Columns and labels:
[1] = NS1 protein of Zika virus - qHTS assay to identify small molecule inhibitors in human HEK 293 cells (AID 1347053); further: series mostly up to about 46 µM; nearly all actives have a fitted effect of over 55% in size
Method in brief: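 HEK 293 cells, seeded 20 h at 37 C, were pretreated with compound 1 h, then infected with ZIKV MR766 (MOI = 0.5) for 24 h. NS1 was read by TR-FRET with two anti-NS1 antibodies, normalized to uninfected and infected wells.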

[2] = qHTS of pediatric cancer cell lines to identify multiple opportunities for drug repurposing: Primary screen for TC32 cells (AID 1347089); further: nearly all actives have a fitted effect of over 60% in size; further: potency means the concentration at half of the fitted maximal effect
Method in brief: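 Measured quantity: luminescence from CellTiter-Glo, reflecting metabolically active TC32 cells following 48 h of compound. Curves came straight from multi-point titrations, with 8 or 11 points in primary and 11 in confirmatory screening.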

[3] = qHTS of pediatric cancer cell lines to identify multiple opportunities for drug repurposing: Primary screen for DAOY cells (AID 1347090); further: series mostly up to about 46 µM; nearly all actives have a fitted effect of over 55% in size
Method in brief: (§1)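 Eight- or eleven-point concentration series, 48 h treatment at 37 degrees C in growth media; readout CellTiter-Glo luminescence. Potency and efficacy were taken from the concentration-response curves.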

[4] = qHTS of pediatric cancer cell lines to identify multiple opportunities for drug repurposing: Primary screen for BT-37 cells (AID 1347094); further: series mostly up to about 57 µM
Method in brief: (§2)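 Viability was measured as metabolically active cells after 48 hours of treatment, read by CellTiter-Glo luminescence. Compounds were tested at multiple final concentrations, giving concentration-response curves.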

[5] = qHTS of pediatric cancer cell lines to identify multiple opportunities for drug repurposing: Primary screen for U-2 OS cells (AID 1347096); further: nearly all actives have a fitted effect of over 50% in size
Method in brief: (§3)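 Cells (500-1,000/well) in growth media were settled 5 h at 37 degrees C, then given compounds for 48 h. Viability was read as CellTiter-Glo luminescence. Primary runs used MIPE at 11 points (0.78 nM-46 µM) and NPC at 8 points (0.59 nM-46 µM); follow-ups used 11 points.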

[6] = qHTS of pediatric cancer cell lines to identify multiple opportunities for drug repurposing: Primary screen for SK-N-SH cells (AID 1347098);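 further: DMSO served as neutral control and bortezomib at 2.3 µM as positive control; nearly all actives have a fitted effect of over 65% in size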
Method in brief: (§4)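 Cells (500-1,000/well) rested 5 h, then received compounds for 48 h; metabolically active cells were measured by CellTiter-Glo luminescence. Final concentrations spanned up to 46 µM (MIPE, 11-point) or 0.59 nM-46 µM (NPC, 8-point) in primary screens, 11-point in follow-ups.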

[7] = qHTS of pediatric cancer cell lines to identify multiple opportunities for drug repurposing: Primary screen for LAN-5 cells (AID 1347100)
Method in brief: as §3

[8] = qHTS of pediatric cancer cell lines to identify multiple opportunities for drug repurposing: Primary screen for Rh18 cells (AID 1347102); further: nearly all actives have a fitted effect of over 65% in size
Method in brief: as §3

[9] = qHTS of pediatric cancer cell lines to identify multiple opportunities for drug repurposing: Primary screen for SJ-GBM2 cells (AID 1347091)
Method in brief: as §1

[10] = qHTS of pediatric cancer cell lines to identify multiple opportunities for drug repurposing: Primary screen for A673 cells (AID 1347092); further: nearly all actives have a fitted effect of over 45% in size
Method in brief: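 Cells are plated, rested 5 h, dosed by pintool, incubated 48 h, then lysed with CellTiter-Glo and read by luminescence. DMSO is the neutral control; bortezomib at 2.3 uM final is the positive control.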

[11] = qHTS of pediatric cancer cell lines to identify multiple opportunities for drug repurposing: Primary screen for SK-N-MC cells (AID 1347093); further: series mostly up to about 46 µM
Method in brief: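 Metabolically active cells were quantified by ATP-dependent luminescence (CellTiter-Glo, 15 min at room temperature) following 48 h treatment. Cells had been plated at 500-1,000 per well and settled for 5 h beforehand.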

[12] = qHTS of pediatric cancer cell lines to identify multiple opportunities for drug repurposing: Primary screen for NB-EBc1 cells (AID 1347095)
Method in brief: as §2

[13] = qHTS of pediatric cancer cell lines to identify multiple opportunities for drug repurposing: Primary screen for NB1643 cells (AID 1347099); further: nearly all actives have a fitted effect of over 50% in size; further: potency means the concentration at half of the fitted maximal effect
Method in brief: as §2

[14] = qHTS of pediatric cancer cell lines to identify multiple opportunities for drug repurposing: Primary screen for BT-12 cells (AID 1347101); further: nearly all actives have a fitted effect of over 25% in size
Method in brief: as §4

[15] = qHTS of pediatric cancer cell lines to identify multiple opportunities for drug repurposing: Primary screen for Saos-2 cells (AID 1347097); further: nearly all actives have a fitted effect of over 40% in size; further: potency means the concentration at half of the fitted maximal effect
Method in brief: as §2

[16] = qHTS of pediatric cancer cell lines to identify multiple opportunities for drug repurposing: Primary screen for OHS-50 cells (AID 1347103); further: nearly all actives have a fitted effect of over 40% in size; further: potency means the concentration at half of the fitted maximal effect
Method in brief: as §4

SMILES | Potency [1] | Potency [2] | Potency [3] | Potency [4] | Potency [5] | Potency [6] | Potency [7] | Potency [8] | Potency [9] | Potency [10] | Potency [11] | Potency [12] | Potency [13] | Potency [14] | Potency [15] | Potency [16]
CCCCCCCCCCC[C@@H](C[C@@H]1OC(=O)[C@H]1CCCCCC)OC(=O)[C@H](CC(C)C)NC=O | inactive | inactive | inactive | inactive | inactive | inactive | inactive | inactive |  |  |  |  |  |  |  | 
O=[N+]([O-])c1cccc(S(=O)(=O)NCCNS(=O)(=O)c2cccc([N+](=O)[O-])c2)c1 | inactive |  | inactive | inactive | inactive | inactive | inactive | inactive | inactive | inactive | inactive | inactive | inactive | inactive |  | 
O=S(c1cc(Cl)cc(Cl)c1O)c1cc(Cl)cc(Cl)c1O | inactive | inactive | inactive |  | inactive | inactive | inactive | inactive |  | inactive |  |  | inactive | inactive | 16.8 µM (active) | inactive
O=C1C(=O)c2ccccc2C(O)=C1C1CCC(c2ccc(Cl)cc2)CC1 (centres undefined) | inactive |  | inactive | inactive | inactive | inactive | inactive | inactive | inactive | inactive | inactive |  |  | inactive |  | inactive
CN1CCN(C2=Nc3ccccc3Sc3ccc(Cl)cc32)CC1 | inactive |  | inactive | inactive |  | inactive | inactive |  | inactive | inactive | inactive | inactive | inactive | inactive | inactive | 
C=C[C@@]1(C)CC(=O)[C@]2(O)[C@@]3(C)[C@@H](O)CCC(C)(C)[C@@H]3[C@H](O)[C@H](OC(C)=O)[C@@]2(C)O1 | inactive |  | inactive |  | inactive | inactive | inactive |  | inactive | inactive | inactive | inactive |  |  | inactive | 
CC(=O)Nc1ccc(OC(=O)c2ccccc2OC(C)=O)cc1 | inactive |  | inactive | inactive | inactive | inactive | inactive | inactive | inactive | inactive | inactive | inactive | inactive | inactive | inactive | inactive
NS(=O)(=O)Cc1noc2ccccc12 | inactive |  | inactive |  | inactive | inactive | inactive | inactive | inactive | inactive | inactive | inactive | inactive | inactive | inactive | inactive
O=C(Nc1ccccc1)OCC(CN1CCCCC1)OC(=O)Nc1ccccc1 (centres undefined) | inactive | inactive | inactive |  | inactive |  |  |  |  |  | inactive | inactive | inactive |  |  | 
CCc1nn(CCCN2CCN(c3cccc(Cl)c3)CC2)c(=O)n1CCOc1ccccc1 | inactive | inactive |  |  |  |  |  | inactive |  |  |  | inactive | inactive |  |  | 24.6 µM (active)
CCOC(=O)[C@@](C)(N)Cc1ccc(O)c(O)c1 | inactive | 21 µM (active) |  | inactive | inactive |  | inactive | inactive | inactive |  |  | inactive | 23.7 µM (active) |  |  | 
CC(C(=O)O)c1cccc(Oc2ccccc2)c1 (centres undefined) | inactive |  | inactive | inactive |  | inactive | inactive | inactive | inactive | inactive | inactive | inactive | inactive |  | inactive | inactive
CCN(CC)CCOC(=O)C1(c2ccccc2)CCCC1 | inactive |  | inactive | inactive | inactive | inactive | inactive | inactive | inactive | inactive | inactive | inactive | inactive | inactive | inactive | inactive
CCC(Cc1c(I)cc(I)c(N)c1I)C(=O)O (centres undefined) | inactive |  | inactive | inactive | inactive | inactive | inactive | inactive | inactive | inactive | inactive | inactive | inactive | inactive | inactive | inactive
COc1cc(C(=O)NCc2ccc(OCCN(C)C)cc2)cc(OC)c1OC | inactive |  | inactive | inactive | inactive | inactive | inactive | inactive | inactive | inactive | inactive | inactive | inactive | inactive |  | inactive
CCC1NC(=O)c2cc(S(N)(=O)=O)c(Cl)cc2N1 (centres undefined) | inactive |  | inactive | inactive | inactive | inactive | inactive | inactive | inactive | inactive | inactive | inactive | inactive | inactive | inactive | inactive
CCOc1ccc(NC(C)=O)cc1 | inactive |  | inactive | inactive | inactive | inactive | inactive | inactive | inactive | inactive | inactive | inactive |  | inactive | inactive | inactive
